In PubChem BioAssay AID1578 (Sanford-Burnham Center for Chemical Genomics, 2009):
Values joined by “and” are separate entries in the source; they are usually repeats but may differ in a detail not shown here. Equal entries are not always repeated. Among all 290,000 compounds or so, about 3,000 (1%) were called active. No stated cut-off is given here; in the data, active means inhibition mostly above about 36% (no sharp cut-off); inactive means mostly below about 34%. This excerpt belongs to a sample that is enriched for actives.

Test: NOD1 signaling inhibitors, primary screen, cell-based, luminescence, uHTS (AID 1578);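 further: HEK-293T reporter cells stimulated with the NOD1 agonist gamma-tri-DAP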
Conditions: NOD1-driven NF-kB luciferase reporter cells, at 4 µM, active compounds read high

SMILES | inhibition
COC(=O)Cn1c(=O)c(C(=O)CCl)c(N)n(Cc2ccccc2)c1=O | 69.8% (active)
CC(C)c1ccc(C(O)c2nc3ccccc3n2C)cc1 (centres undefined) | 76.4% (active)
O=C(C1=NN[C@@H]2C(=O)N(c3ccccc3C(F)(F)F)C(=O)[C@H]12)c1ccc2ccccc2n1 | -11.3% (inactive)
Nc1ncc2c(n1)-c1cc(Cl)ccc1SC2 | -6.1% (inactive)
COc1ccc(C(=O)Nc2nnc(Cc3ccccc3)s2)c(OC)c1 | -43.9% (inactive)
Cc1cc(C(=O)Nc2ccccn2)cs1 | -53.4% (inactive)
O=C(NCC1CCCO1)c1cccc(Oc2ccc([N+](=O)[O-])cc2)c1 (centres undefined) | -20.6% (inactive)
OCCCC1CCCN(Cc2cn[nH]c2-c2ccc(F)cc2F)C1 (centres undefined) | 75% (active)
O=C(C(=O)N1CCOCC1)c1cn(CCOc2ccccc2)c2ccccc12 | 1% (inactive)
C=C(C)CNC(=O)c1ccc(OC2CCN(S(=O)(=O)N(C)C)CC2)cc1 | -27.4% (inactive)
Clc1ccc(C2=NN(c3ccccc3)C(c3ccco3)C2)cc1 (centres undefined) | -9.1% (inactive)
COc1ccccc1N1CCN(C(=O)CSc2nc3ccccc3nc2N2CCC(C)CC2)CC1 | 58.1% (active)
CCCCCCC(C)NC(=S)Nc1cc(S(=O)(=O)N(C)C)ccc1C (centres undefined) | -10.2% (inactive)
N#C/C(=C(/O)c1ccc2c(c1)OCO2)c1nc2cc(C(F)(F)F)ccc2s1 | 86.4% (active)
COc1ccc(C(=O)NCc2nnc(SCC(=O)N3CCOCC3)o2)cc1 | 37.2% (active)
O=C1/C(=C/c2cccnc2)CC/C1=C\c1cccnc1 | 5.4% (inactive)
Cn1cnc([N+](=O)[O-])c1Sc1nnc(-c2cccnc2)n1C | -5.6% (inactive)
CN(C)CCN(C(=O)c1cccc2ccccc12)c1nc2cc3c(cc2s1)OCO3 | 17.7% (inactive)
CC1CCN(CC(=O)n2c3c(c4ccccc42)CCCC3)CC1 | 7.8% (inactive)
O=C1c2ccccc2C(=O)c2c1cccc2-n1nnc2ccccc21 | 3.1% (inactive)
CCCCN(C(=O)CCC(=O)Nc1cc(C)on1)C(C(=O)NC1CCCC1)c1ccccc1OCC (centres undefined) | -32.8% (inactive)
CC1CN(Cc2ccccc2)c2ccccc2NC1=S (centres undefined) | 108% (active)
O=C(CCC(=O)OCC(=O)c1ccc(-c2ccccc2)cc1)Nc1cccc(Cl)c1 | 7.8% (inactive)
c1ccc(-c2nnsc2-c2ccccc2)cc1 | 6.7% (inactive)
CC1Cc2c([nH]c3ccccc23)C(=O)N1 (centres undefined) | 26.8% (inactive)
Cc1cccc(/C=N/Nc2ccc3ccccc3n2)c1 | 63.5% (active)

SMILES | inhibition
Oc1ccc(/C=N/Nc2ccnc3cc(Cl)ccc23)c(O)c1O | -3.8% (inactive)
CCN1C=CC(=C2C(=O)c3ccccc3C2=O)C=C1 | 90.4% (active)
COc1ccc(CCNC(=O)CSc2ccc(-c3ccco3)nn2)cc1OC | -15.4% (inactive)
COC(=O)Cc1[nH]n(-c2nc3ccccc3s2)c(=O)c1C(C)=O | -16.2% (inactive)
O=C(Nc1ccccc1)c1cc2ccc3ccccc3c2s1 | -10.5% (inactive)
Cn1c(SCC(=O)NC2CCCCC2)nnc1-c1ccc(N)cc1 | -10.1% (inactive)
Cc1cccc(C)c1NC(=O)NC1(C(=O)N2CCN3CCCC3C2)CCCCC1 (centres undefined) | -19.2% (inactive)
CCC1C/C(=C\c2cccnc2)C(=O)/C(=C/c2cccnc2)C1 (centres undefined) | 103% (active)
COc1ccc(-c2nc(CN3CCN(c4cc(C)nc(C)c4)CC3)c(C)o2)c2ccccc12 | -23.4% (inactive)
COc1cc(/C=C/C(=O)N2C(=O)c3cccc(N)c3C2=O)cc(OC)c1OC | 17.4% (inactive)
Clc1ccccc1OCCn1cnc2ccccc21 | -21.1% (inactive)
O=C(Nc1ccnn1C1CCN(C2CCCCC2)CC1)c1ccccc1 | -6.5% (inactive)
O=C(C1COc2ccccc2O1)N1CCc2ccccc2C1 (centres undefined) | 45.7% (active)
CCOC(=O)C(=Cc1ccc(Br)cc1)C(=O)OCC | 36.2% (active)
CC(=O)OC[C@H]1O[C@@H](O/N=C(\C)CCN2CCCCc3nc(C)c(C)cc32)[C@H](OC(C)=O)[C@@H](OC(C)=O)[C@@H]1OC(C)=O | -2.5% (inactive)
O=C(Nc1ccccc1C(=O)O)c1ccc(Br)c(S(=O)(=O)NCc2ccccc2)c1 | -0.6% (inactive)
COc1ccc(NC(=S)NC(NC(=O)CCl)C(Cl)(Cl)Cl)c([N+](=O)[O-])c1 (centres undefined) | 76.4% (active)
COc1ccc(/C=N/NC(=O)c2cccnc2)cc1O | 20% (inactive)
CCNS(=O)(=O)c1ccc2c(c1)NCC2 | -16.1% (inactive)
O=C(CSCc1ccc(Cl)cc1)Nc1ccccc1O | -40% (inactive)
CC(C)c1nc(NCCO)c(C#N)c2c1CCCC2 | 81% (active)
Cc1cc(C)c(C#N)c(SCc2cc3c(cc2Cl)OCO3)n1 | 26.9% (inactive)
Cc1c(NC(=O)CC(=O)Nc2c(C)n(C)n(-c3ccccc3)c2=O)c(=O)n(-c2ccccc2)n1C | 14.4% (inactive)
CCCCNCc1cc(Cl)c(OCCC)c(OCC)c1 | -20.5% (inactive)
O=c1c2[nH]c3ccc(F)cc3c2ncn1CCC1=CCCCC1 | -0.7% (inactive)
O=C1NC(=O)C2C1C(c1ccccc1)N1C3C(=O)NC(=O)C3C(c3ccccc3)N21 (centres undefined) | 6.2% (inactive)

SMILES | inhibition
CCOC(=O)c1c(-c2ccc(C)o2)csc1NC(=S)NC(=O)c1cccs1 | 36.4% (inactive)
CCCN(CC(=O)Nc1ccc(C(N)=O)cc1)CC(=O)Nc1ccc(Cl)cc1Cl | -30.3% (inactive)
COc1ccc2c(c1)sc1nc(=O)ccn12 | -3.3% (inactive)
Cc1ccc(Nc2nc(-c3sc(C)nc3C)cs2)cc1 | -5% (inactive)
Cc1ccc(/C=[N+](/[O-])C2SC(=S)N(C)C2(C)C)cc1 (centres undefined) | -10.5% (inactive)
Cc1ccc(CSc2nnc3ccc(-c4ccncc4)nn23)cc1 | -23.9% (inactive)
Nc1c(S(=O)(=O)O)cc(NC(=O)c2ccccc2)c2c1C(=O)c1ccccc1C2=O | 11.8% (inactive)
COc1ccc(C(O)(C(C)C)C(CN2CCOCC2)c2ccccc2)cc1 (centres undefined) | 5.4% (inactive)
CCC(=O)Nc1cc2nn(-c3ccccc3)nc2cc1Cl | -22.2% (inactive)
O=C(Nc1cc(-c2ccccc2)[nH]n1)c1ccc(Cl)cc1 | 4.7% (inactive) and -2.2% (inactive)
Cc1nc2c(c(=O)n1Cc1ccccc1Cl)c1nc3ccccc3nc1n2Cc1ccco1 | 17.8% (inactive)
N#Cc1c(-c2ccccc2)nc(SCc2ccc(Cl)cc2)[nH]c1=O | -2.4% (inactive)
Cc1cc2cc(CCNC(=O)c3cccc([N+](=O)[O-])c3)c(=O)[nH]c2cc1C | 3.3% (inactive)
CCOC(=O)CSc1nc(-c2ccccc2)cc(C(F)(F)F)n1 | -48.1% (inactive)
O=C(Nc1ccccc1)c1ccc(CN2CCc3ccccc3C2)cc1 | 37.2% (inactive)
CC(=O)Nc1nnc(/C=C/c2cccc([N+](=O)[O-])c2)s1 | 46% (inactive)
CN(NS(=O)(=O)c1ccc(Cl)cc1)c1nc(C(F)(F)F)nc2ccccc12 | 26% (inactive)
COc1ccc(/C=C/C(=O)c2ccc(NC3=NCCCS3)cc2)cc1OC | 44.3% (active)
C(=N\Nc1ccc2ccccc2n1)/c1ccc2c(c1)OCCO2 | 71.8% (active)
CCN(CC)c1ccc(/C=N/NC(=O)Nc2ccccc2)cc1 | -54% (inactive)
O=C(Nc1nc2c(F)cc(F)cc2s1)c1ccco1 | -3.5% (inactive)
c1ccc(CNc2ncnc3ccccc23)cc1 | -16.1% (inactive)
CN(CC(=O)Nc1c(Cl)cccc1Cl)C(=O)CCCN1C(=O)c2ccccc2C1=O | 15.6% (inactive)
CC(C)(C)c1ccc(C(=O)N2CCCN(c3ccc([N+](=O)[O-])cn3)CC2)cc1 | -3.4% (inactive)
Cc1nc2ccccc2cc1C(=O)Nc1ccccc1Cl | -21.8% (inactive)
Cc1c(/C=N/NC(=O)c2cccnc2)c2ccccc2n1Cc1ccccc1 | 38.8% (active)

SMILES | inhibition
Nc1nc(SCC(=O)N2CCCCC2)[nH]c(=O)c1NC(=O)c1cccs1 | -15.7% (inactive)
CCOC(=O)C1(Cc2ccccc2C)CCCN(C(=O)c2ccnn2C)C1 (centres undefined) | -17.1% (inactive)
Cc1noc(C(=O)NCc2ccco2)c1Cl | -14.8% (inactive)
CC(=O)c1c(C)[nH]c(C(=O)OCC(=O)NCCc2ccc(F)cc2)c1C | -0.8% (inactive)
CCCN=C(C)c1c(-c2ccccc2)[nH]n(-c2nc3ccccc3s2)c1=O | 7.3% (inactive)
COc1ccc(OC)c(Nc2nc(NCc3ccco3)nc(N)c2[N+](=O)[O-])c1 | -6.4% (inactive)
Cc1ccc(C(=O)NS(=O)(=O)c2ccc(N=NN(C)C)cc2)cc1 | 46.6% (active)
Cc1nc2ccccc2c2oc(C(=O)NCc3ccc4c(c3)OCO4)cc12 | 38.5% (inactive)
COC(=O)CCC(=O)N(C)CC1CCCN(CCc2cccc(C(F)(F)F)c2)C1 (centres undefined) | 6.2% (inactive)
C[C@]1(C(=O)NCCc2c[nH]c3ccccc23)C=C[C@@H](Cc2ccccc2)N1C(=O)c1ccccc1 | 84.6% (active)
O=C1OCCC1Sc1nnc(-c2ccc(Br)cc2)o1 (centres undefined) | -16% (inactive)
Cc1ccc(OCc2nnc(SCC(N)=O)n2N)cc1 | -1.8% (inactive)
Cc1ccc(S(=O)(=O)N(C)C)cc1NC(=O)C1CCCC1 | 18.4% (inactive)
Cc1nnc(NC(=O)CCS(=O)(=O)Cc2ccccc2)s1 | -5.2% (inactive)
CC(=O)NC(C)c1ccc(Cl)c(Cl)c1 (centres undefined) | -19.4% (inactive)
CCS(=O)(=O)c1ccc(OC)c(N=Nc2ccc(O)c3ncccc23)c1 | 24.1% (inactive)
C=CCn1c(C)cc(C2=NNC(=Nc3ccc(C)cc3)SC2)c1C | -66.7% (inactive)
Cc1oc(-c2cc(F)ccc2F)nc1CN1CCN(c2cnccn2)CC1 | -26% (inactive)
Cc1cc(NC(=O)CCC(=O)N(CC(=O)NC2CCCC2)c2cccc(F)c2)no1 | -29.1% (inactive)
Cc1ccc(C)c(NC(=O)C2CCCN(S(=O)(=O)c3c(C)noc3/C=C/N(C)C)C2)c1 (centres undefined) | -11.5% (inactive)
O=C(/C=C/c1cccc(C(F)(F)F)c1)Nc1cccc(C(F)(F)F)c1 | 75.5% (active)
COc1ccc(-c2cn(-c3ccc(Br)cc3)c3[n+]2CCS3)cc1 | -4.3% (inactive)
COc1cc(C(=O)Nc2sc(C)c(C)c2C(=O)O)cc(OC)c1OC | -18.1% (inactive)
COc1ccc(C2NC(=O)NC(C)=C2C(=O)OCc2ccc3c(c2)OCO3)cc1OC (centres undefined) | 15.1% (inactive)
C=CCNCCCCOc1cccc(Br)c1 | 11.4% (inactive)
O=C(NC1CCCC1)C(c1ccc(F)cc1)N(C(=O)c1csnn1)c1ccccc1 (centres undefined) | -27.7% (inactive)
